# Key:
# Experiment in all cases: DAPPL (digital affinity profiling via proximity ligation, sequencing); 10 mM Tris-HCl pH 7.5, 50 mM NaCl, 1 mM DTT, 4% glycerol, room temperature, 30 min; GST-TFs on glutathione beads, 16-mer random dsDNA library, 0.1% formaldehyde crosslink after washing; high values mean tight binding
# FLI1 = molecular target: T1, FLI1 (Homo sapiens, UniProt Q01543 1-452); conditions: protein: recombinant; tags: N-terminal GST; dsDNA, one strand shown
# T1 sequence: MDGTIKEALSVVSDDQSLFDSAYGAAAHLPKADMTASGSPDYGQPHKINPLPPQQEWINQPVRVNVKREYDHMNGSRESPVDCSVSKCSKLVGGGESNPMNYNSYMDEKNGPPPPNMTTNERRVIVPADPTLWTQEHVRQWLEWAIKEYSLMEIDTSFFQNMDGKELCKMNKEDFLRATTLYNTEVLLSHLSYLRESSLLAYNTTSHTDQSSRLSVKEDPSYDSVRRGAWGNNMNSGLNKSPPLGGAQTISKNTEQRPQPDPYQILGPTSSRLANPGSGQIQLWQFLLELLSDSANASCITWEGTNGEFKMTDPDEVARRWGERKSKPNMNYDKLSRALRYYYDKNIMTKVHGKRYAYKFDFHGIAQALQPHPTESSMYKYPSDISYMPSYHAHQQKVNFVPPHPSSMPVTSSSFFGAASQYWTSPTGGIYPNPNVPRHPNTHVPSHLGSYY
# In short: (§1)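 GST fusions of human transcription factors were expressed in yeast and captured with glutathione beads. Once given DNA barcodes and pooled alongside a tag-only sample, they were incubated for 30 min at room temperature with 200 nmole of a random double-stranded 16-mer DNA library in Tris/NaCl/DTT/glycerol buffer, then washed, crosslinked (0.1% formaldehyde), proximity-ligated, PCR-amplified and sequenced on an Illumina NextSeq500. The binding signal of each hexamer is its read frequency for a factor divided by its frequency for the tag-only sample.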
# ELK1 = molecular target: T2, ELK1 (Homo sapiens, UniProt P19419 1-428); conditions: protein: recombinant; tags: N-terminal GST; dsDNA, one strand shown
# T2 sequence: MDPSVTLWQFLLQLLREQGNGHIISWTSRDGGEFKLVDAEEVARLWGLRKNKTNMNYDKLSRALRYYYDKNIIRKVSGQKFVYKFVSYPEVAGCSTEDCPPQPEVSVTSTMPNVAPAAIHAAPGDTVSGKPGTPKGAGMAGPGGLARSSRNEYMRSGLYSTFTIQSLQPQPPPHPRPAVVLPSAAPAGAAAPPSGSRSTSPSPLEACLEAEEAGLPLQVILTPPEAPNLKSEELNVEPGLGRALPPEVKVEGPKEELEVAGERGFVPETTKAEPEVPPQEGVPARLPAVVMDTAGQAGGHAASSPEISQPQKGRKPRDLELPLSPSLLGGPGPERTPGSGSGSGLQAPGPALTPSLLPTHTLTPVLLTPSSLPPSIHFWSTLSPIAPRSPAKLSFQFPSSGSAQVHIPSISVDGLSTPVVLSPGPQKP
# In short: as §1
# GABPA = molecular target: T3, GABPA (Homo sapiens, UniProt Q06546 1-454); conditions: protein: recombinant; tags: N-terminal GST; dsDNA, one strand shown
# T3 sequence: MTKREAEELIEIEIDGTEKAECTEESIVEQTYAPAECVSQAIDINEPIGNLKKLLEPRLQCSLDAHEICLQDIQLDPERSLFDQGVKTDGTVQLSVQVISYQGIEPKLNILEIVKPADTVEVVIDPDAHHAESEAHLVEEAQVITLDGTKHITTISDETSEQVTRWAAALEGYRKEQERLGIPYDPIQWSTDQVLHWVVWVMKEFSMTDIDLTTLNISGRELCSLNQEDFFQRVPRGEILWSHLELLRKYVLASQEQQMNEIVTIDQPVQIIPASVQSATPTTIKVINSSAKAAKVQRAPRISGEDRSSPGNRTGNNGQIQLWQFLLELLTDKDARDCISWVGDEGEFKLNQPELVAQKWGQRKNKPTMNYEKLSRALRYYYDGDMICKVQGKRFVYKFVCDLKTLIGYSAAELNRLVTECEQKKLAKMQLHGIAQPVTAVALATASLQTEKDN
# In short: as §1
# ERG = molecular target: T4, ERG (Homo sapiens, UniProt P11308 1-479); conditions: protein: recombinant; tags: N-terminal GST; dsDNA, one strand shown
# T4 sequence: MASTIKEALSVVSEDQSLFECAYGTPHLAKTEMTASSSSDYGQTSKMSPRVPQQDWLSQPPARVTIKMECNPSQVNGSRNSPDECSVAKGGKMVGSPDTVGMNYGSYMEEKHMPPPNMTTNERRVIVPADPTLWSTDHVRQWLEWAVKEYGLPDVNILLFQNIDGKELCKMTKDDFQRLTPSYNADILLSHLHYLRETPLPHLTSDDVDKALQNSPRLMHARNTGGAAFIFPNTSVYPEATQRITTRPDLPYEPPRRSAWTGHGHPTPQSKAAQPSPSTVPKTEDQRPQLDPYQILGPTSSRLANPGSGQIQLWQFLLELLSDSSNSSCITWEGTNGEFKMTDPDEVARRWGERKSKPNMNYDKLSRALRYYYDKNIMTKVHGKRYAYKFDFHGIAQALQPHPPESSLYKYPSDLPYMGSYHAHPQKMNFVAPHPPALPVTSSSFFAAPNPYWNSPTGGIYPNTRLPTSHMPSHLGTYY
# In short: as §1
# ELF1 = ELF1 (Homo sapiens, UniProt P32519 1-619); conditions: protein: recombinant; tags: N-terminal GST; dsDNA, one strand shown
# Sequence of ELF1 (P32519 whole entry): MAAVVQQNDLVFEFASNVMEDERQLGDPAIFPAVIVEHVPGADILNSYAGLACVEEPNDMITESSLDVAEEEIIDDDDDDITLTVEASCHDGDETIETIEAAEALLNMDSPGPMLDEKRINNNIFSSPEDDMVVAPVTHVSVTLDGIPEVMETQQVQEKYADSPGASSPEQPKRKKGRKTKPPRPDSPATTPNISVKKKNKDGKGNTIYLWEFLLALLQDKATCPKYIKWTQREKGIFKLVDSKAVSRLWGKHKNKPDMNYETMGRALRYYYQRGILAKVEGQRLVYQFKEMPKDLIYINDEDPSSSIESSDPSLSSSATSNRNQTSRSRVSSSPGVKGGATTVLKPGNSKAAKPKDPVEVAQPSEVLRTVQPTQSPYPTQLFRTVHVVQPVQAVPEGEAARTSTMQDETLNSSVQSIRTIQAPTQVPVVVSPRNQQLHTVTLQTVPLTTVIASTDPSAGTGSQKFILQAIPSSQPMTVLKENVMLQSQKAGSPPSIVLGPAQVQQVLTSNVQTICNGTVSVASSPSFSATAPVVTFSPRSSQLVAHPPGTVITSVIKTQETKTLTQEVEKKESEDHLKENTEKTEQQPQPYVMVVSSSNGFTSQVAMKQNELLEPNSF
# In short: as §1
# EHF = molecular target: T5, EHF (Homo sapiens, UniProt Q9NZC4 1-300); conditions: protein: recombinant; tags: N-terminal GST; dsDNA, one strand shown
# T5 sequence: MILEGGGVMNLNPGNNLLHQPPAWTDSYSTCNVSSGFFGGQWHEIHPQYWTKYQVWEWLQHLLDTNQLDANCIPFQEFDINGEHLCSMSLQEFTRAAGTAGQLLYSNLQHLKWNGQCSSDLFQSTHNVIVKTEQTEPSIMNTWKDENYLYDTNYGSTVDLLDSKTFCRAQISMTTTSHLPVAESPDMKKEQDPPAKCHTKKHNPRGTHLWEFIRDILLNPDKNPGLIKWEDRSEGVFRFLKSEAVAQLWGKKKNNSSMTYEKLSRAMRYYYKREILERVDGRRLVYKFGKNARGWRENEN
# In short: as §1
# SPI1 = SPI1 (Homo sapiens, UniProt P17947 1-270); conditions: protein: recombinant; tags: N-terminal GST; dsDNA, one strand shown
# In short: as §1
# SPIB = SPIB (Homo sapiens, UniProt Q01892 1-262); conditions: protein: recombinant; tags: N-terminal GST; dsDNA, one strand shown
# Sequence of SPIB (Q01892 whole entry): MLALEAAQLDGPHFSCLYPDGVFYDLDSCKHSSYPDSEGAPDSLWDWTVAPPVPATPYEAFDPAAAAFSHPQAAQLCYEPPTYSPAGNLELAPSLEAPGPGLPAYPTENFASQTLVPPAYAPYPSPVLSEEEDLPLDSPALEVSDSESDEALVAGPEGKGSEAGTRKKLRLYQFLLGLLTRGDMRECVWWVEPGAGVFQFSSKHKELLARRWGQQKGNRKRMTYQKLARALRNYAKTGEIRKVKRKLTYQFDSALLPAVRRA
# In short: as §1
# ELK3 = molecular target: T6, ELK3 (Homo sapiens, UniProt P41970 1-407); conditions: protein: recombinant; tags: N-terminal GST; dsDNA, one strand shown
# T6 sequence: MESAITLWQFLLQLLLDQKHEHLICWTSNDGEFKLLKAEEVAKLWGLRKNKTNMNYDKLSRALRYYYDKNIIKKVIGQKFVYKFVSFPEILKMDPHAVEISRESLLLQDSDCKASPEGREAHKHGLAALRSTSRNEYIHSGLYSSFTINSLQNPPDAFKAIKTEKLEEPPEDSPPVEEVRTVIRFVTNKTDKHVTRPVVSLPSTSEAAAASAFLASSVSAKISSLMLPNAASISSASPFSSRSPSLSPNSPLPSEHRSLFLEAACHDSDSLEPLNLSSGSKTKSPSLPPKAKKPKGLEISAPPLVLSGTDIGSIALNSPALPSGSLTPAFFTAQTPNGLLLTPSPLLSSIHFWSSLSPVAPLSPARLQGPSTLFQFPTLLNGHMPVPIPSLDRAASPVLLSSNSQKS
# In short: as §1
# FEV = molecular target: T7, FEV (Homo sapiens, UniProt Q99581 1-238); conditions: protein: recombinant; tags: N-terminal GST; dsDNA, one strand shown
# T7 sequence: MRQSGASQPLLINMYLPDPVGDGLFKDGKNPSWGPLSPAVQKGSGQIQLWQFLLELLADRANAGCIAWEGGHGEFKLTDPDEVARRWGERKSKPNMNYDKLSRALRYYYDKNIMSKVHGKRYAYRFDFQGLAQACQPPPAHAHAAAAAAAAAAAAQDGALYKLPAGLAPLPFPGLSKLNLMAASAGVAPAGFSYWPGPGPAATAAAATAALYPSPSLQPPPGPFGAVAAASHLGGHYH
# In short: as §1
# ETV5 = ETV5 (Homo sapiens, UniProt P41161 1-510); conditions: protein: recombinant; tags: N-terminal GST; dsDNA, one strand shown
# Sequence of ETV5 (P41161 whole entry): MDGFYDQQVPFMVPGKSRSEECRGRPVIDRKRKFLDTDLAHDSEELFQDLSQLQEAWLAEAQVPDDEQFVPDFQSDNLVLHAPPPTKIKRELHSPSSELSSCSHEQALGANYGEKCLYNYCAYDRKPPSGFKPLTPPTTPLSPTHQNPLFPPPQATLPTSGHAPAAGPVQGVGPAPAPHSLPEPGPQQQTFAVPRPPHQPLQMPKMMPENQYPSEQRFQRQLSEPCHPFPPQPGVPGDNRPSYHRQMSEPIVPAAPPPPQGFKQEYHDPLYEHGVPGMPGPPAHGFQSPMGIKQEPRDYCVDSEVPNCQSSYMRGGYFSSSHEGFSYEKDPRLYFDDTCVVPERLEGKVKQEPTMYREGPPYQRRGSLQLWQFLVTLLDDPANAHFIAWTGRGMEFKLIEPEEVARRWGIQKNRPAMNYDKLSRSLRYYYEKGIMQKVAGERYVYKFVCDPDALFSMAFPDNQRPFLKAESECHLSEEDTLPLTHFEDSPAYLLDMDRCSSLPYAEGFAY
# In short: as §1
# HSF1 = HSF1 (Homo sapiens, UniProt Q00613 1-529); conditions: protein: recombinant; tags: N-terminal GST; chain copies: 3; dsDNA, one strand shown
# Sequence of HSF1 (Q00613 whole entry): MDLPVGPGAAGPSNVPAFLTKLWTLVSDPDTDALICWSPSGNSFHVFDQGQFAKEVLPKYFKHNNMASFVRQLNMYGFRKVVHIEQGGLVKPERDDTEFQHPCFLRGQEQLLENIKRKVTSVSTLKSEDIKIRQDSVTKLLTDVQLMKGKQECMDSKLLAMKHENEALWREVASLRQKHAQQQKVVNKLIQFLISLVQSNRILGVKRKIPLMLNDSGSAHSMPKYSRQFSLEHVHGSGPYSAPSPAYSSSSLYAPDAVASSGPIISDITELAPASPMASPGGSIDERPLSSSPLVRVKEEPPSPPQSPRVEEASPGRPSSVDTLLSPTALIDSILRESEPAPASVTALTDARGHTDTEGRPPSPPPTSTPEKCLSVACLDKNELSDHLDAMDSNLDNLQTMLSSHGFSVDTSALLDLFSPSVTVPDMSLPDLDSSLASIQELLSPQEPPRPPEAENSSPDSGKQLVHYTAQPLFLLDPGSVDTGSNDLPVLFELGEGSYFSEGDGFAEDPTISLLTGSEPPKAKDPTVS
# In short: as §1
# SPIC = molecular target: T8, SPIC (Homo sapiens, UniProt Q8N5J4 1-248); conditions: protein: recombinant; tags: N-terminal GST; dsDNA, one strand shown
# T8 sequence: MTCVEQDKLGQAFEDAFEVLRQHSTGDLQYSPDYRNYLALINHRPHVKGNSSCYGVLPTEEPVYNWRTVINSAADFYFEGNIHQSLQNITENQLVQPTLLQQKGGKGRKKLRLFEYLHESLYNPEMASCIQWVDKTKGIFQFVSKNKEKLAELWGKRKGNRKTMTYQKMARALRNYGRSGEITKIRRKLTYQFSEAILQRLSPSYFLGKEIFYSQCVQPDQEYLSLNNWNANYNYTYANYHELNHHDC
# In short: as §1
# ELF4 = ELF4 (Homo sapiens, UniProt Q99607 1-663); conditions: protein: recombinant; tags: N-terminal GST; dsDNA, one strand shown
# Sequence of ELF4 (Q99607 whole entry): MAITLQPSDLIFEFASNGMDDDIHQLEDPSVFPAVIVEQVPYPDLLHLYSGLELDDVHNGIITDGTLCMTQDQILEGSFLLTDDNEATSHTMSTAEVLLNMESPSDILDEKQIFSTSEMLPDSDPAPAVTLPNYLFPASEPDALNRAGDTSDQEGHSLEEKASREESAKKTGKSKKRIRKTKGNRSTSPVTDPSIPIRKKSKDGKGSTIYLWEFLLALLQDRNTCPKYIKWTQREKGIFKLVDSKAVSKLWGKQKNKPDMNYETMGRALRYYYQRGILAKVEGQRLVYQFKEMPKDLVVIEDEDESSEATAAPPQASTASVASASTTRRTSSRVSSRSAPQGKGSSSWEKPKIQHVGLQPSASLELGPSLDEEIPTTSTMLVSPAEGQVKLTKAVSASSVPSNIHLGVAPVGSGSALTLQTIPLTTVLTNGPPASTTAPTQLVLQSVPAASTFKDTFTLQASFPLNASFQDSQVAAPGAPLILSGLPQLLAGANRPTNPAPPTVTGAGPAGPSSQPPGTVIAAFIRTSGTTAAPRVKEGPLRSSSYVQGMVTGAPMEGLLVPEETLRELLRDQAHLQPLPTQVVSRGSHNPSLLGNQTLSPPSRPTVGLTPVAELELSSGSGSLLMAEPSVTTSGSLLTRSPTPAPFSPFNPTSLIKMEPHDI
# In short: as §1
# ELK4 = molecular target: T9, ELK4 (Homo sapiens, UniProt P28324-2 1-405); conditions: protein: recombinant; tags: N-terminal GST; dsDNA, one strand shown
# T9 sequence: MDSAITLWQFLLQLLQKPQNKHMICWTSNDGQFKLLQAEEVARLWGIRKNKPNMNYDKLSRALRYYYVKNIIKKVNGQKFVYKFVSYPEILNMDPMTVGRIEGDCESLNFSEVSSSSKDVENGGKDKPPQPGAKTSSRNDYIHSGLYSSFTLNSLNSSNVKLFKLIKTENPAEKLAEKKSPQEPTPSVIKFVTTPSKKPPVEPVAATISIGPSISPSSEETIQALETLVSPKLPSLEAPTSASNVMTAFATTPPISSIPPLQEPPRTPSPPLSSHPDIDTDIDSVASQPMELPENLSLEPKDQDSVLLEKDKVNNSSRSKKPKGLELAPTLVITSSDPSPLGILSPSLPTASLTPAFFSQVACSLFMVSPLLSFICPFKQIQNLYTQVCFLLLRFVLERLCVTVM
# In short: as §1
# ETV2 = molecular target: T10, ETV2 (Homo sapiens, UniProt O00321 1-342); conditions: protein: recombinant; tags: N-terminal GST; dsDNA, one strand shown
# T10 sequence: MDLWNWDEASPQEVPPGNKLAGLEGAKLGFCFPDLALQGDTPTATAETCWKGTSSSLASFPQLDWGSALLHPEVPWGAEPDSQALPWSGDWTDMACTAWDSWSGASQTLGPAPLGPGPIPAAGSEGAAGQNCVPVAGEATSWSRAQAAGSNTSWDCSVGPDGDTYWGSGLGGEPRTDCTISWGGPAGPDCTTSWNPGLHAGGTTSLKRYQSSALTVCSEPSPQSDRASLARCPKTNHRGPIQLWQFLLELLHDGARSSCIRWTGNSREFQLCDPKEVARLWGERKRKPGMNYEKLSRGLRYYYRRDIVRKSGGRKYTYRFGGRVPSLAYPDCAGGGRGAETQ
# In short: as §1
# ELF3 = molecular target: T11, ELF3 (Homo sapiens, UniProt P78545 1-371); conditions: protein: recombinant; tags: N-terminal GST; dsDNA, one strand shown
# T11 sequence: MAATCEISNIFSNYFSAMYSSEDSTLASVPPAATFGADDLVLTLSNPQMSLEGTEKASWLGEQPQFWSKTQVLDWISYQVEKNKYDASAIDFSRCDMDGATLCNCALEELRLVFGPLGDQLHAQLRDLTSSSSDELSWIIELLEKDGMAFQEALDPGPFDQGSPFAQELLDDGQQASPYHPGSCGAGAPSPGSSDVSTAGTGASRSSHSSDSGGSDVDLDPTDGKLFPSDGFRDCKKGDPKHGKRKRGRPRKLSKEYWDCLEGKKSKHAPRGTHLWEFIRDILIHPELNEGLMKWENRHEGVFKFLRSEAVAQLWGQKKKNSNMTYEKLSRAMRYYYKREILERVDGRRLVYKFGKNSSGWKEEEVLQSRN
# In short: as §1
# ETV1 = ETV1 (Homo sapiens, UniProt P50549 1-477); conditions: protein: recombinant; tags: N-terminal GST; dsDNA, one strand shown
# Sequence of ETV1 (P50549 whole entry): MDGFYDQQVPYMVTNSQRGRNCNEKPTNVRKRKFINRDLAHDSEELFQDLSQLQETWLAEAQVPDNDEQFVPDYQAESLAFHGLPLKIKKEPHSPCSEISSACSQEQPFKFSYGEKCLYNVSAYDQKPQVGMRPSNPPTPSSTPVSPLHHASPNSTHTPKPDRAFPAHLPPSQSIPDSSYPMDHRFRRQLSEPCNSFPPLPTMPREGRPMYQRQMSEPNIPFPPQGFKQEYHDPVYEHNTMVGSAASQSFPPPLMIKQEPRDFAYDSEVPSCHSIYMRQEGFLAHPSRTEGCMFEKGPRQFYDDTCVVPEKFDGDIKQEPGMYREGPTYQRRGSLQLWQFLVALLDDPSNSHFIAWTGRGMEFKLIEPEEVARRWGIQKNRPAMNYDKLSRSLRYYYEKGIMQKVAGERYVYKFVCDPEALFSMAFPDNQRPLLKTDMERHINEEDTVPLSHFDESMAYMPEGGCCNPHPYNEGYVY
# In short: as §1
sequence,measurement,setting,value
GCACTC,binding signal,FLI1,"1.29 fold enrichment (6-mer frequency, TF over GST control)"
same,binding signal,ELK1,"1.5 fold enrichment (6-mer frequency, TF over GST control)"
same,binding signal,GABPA,"1.32 fold enrichment (6-mer frequency, TF over GST control)"
same,binding signal,ERG,"1.31 fold enrichment (6-mer frequency, TF over GST control)"
same,binding signal,ELF1,"1.33 fold enrichment (6-mer frequency, TF over GST control)"
same,binding signal,EHF,"1.37 fold enrichment (6-mer frequency, TF over GST control)"
same,binding signal,SPI1,"1.35 fold enrichment (6-mer frequency, TF over GST control)"
same,binding signal,SPIB,"1.35 fold enrichment (6-mer frequency, TF over GST control)"
same,binding signal,ELK3,"1.28 fold enrichment (6-mer frequency, TF over GST control)"
same,binding signal,FEV,"1.31 fold enrichment (6-mer frequency, TF over GST control)"
same,binding signal,ETV5,"1.38 fold enrichment (6-mer frequency, TF over GST control)"
same,binding signal,HSF1,"1.06 fold enrichment (6-mer frequency, TF over GST control)"
same,binding signal,SPIC,"1.25 fold enrichment (6-mer frequency, TF over GST control)"
same,binding signal,ELF4,"1.31 fold enrichment (6-mer frequency, TF over GST control)"
same,binding signal,ELK4,"1.33 fold enrichment (6-mer frequency, TF over GST control)"
same,binding signal,ETV2,"1.36 fold enrichment (6-mer frequency, TF over GST control)"
same,binding signal,ELF3,"1.41 fold enrichment (6-mer frequency, TF over GST control)"
same,binding signal,ETV1,"1.33 fold enrichment (6-mer frequency, TF over GST control)"
